According to PubChem BioAssay AID652245 (The Scripps Research Institute Molecular Screening Center, 2013):
In all, about 1,600 compounds went through this assay and about 920 (58%) were called active. So high a share suggests a set chosen from earlier hits. A selection follows. Unmarked numbers belong to inactive results.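 How the source made its calls: active means inhibition above the primary screen's cutoff, the mean inhibition of all screened compounds plus 3 SD (cut at about 13% in these data); inactive means the rest.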

Each molecule was assayed against Galanin receptor type 3 (Homo sapiens) (UniProt O60755) (assay: blockers of human galanin receptor 3 – cell-based, fluorescence, triplicate, confirmation (AID 652245;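 further: 0% = forskolin plus galanin and 100% = forskolin alone with DMSO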)). Settings: HEK293 GalR3 CNG cAMP biosensor, membrane potential fluorescence; at 3 µM; stronger effect = higher value; challenged with forskolin and galanin at EC90; galR3 fused to GalR1 carboxy tail.
Sequence of Galanin receptor type 3 (Homo sapiens) (O60755 1-299 limits assumed): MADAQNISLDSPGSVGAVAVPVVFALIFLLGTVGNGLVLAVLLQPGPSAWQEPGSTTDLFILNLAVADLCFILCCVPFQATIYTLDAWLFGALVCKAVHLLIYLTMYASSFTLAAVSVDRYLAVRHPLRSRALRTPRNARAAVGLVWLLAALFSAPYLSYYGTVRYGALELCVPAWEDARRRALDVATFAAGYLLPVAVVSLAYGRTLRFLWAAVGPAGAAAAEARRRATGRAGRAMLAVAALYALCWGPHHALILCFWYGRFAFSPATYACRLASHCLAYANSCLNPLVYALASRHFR
CCOc1ccc(Br)cc1CSC(=N)N was tested, and the inhibition was 56.7% (active).
Molecule CCOC(=O)c1c(NC(=O)CSc2nccc(=O)[nH]2)sc(C)c1C has an inhibition of -4.89%.
In the case of CC(=O)c1c(C)[nH]c(C(=O)COC(=O)c2cccc(S(=O)(=O)N(C)c3ccccc3)c2)c1C, the inhibition is reported as 82.3% (active).
Nc1ncnc2c1ncn2C1OC(CO)CC1O (configuration not stated) was tested, and the inhibition was 49.1% (active).
Work on COCCNC(=O)/C(C#N)=C/c1cccc(OCc2ccccc2)c1 yielded an inhibition of -3.13%.
CCNC(=S)Nc1ccc(OC(F)(F)F)cc1 was tested, and the inhibition was 18.3% (active).
OC[C@@H]1CN(Cc2ccc(-c3ccccc3)cc2)C[C@H](n2cnc3c(NC4CCCC4)ncnc32)O1 was tested, and the inhibition was 92.5% (active).
For CC(=O)N1CCCc2cc(S(=O)(=O)N3CCCC(C(=O)N4CCN(c5cccc(Cl)c5)CC4)C3)ccc21 (configuration not stated), the inhibition was 92.5% (active).
For C=CCC1(CC=C)CCCN1C(=O)c1cc(COc2ccc(-n3cncn3)cc2)on1, the inhibition was 104% (active).
Cn1nccc1C(=O)NC1CCCc2c1cnn2-c1ccc(F)cc1F (configuration not stated) was tested, and the inhibition was 114% (active).
With Cn1c(CN2CCOCC2)nc2cc(NC(=O)c3ccc(Cl)cc3)ccc21 the inhibition was 85.6% (active).
For CC1(C)CC(N2CCN(C(c3ccccc3)c3ccccc3)CC2)=CC(=[N+]2CCCCC2)C1, the inhibition was 45% (active).
With COc1ccc(C2CC(=O)Nc3sc(=N)c4c(N)c(C#N)c(N)nc4c32)cc1OC (configuration not stated) the inhibition was 69.2% (active).
With CCCCNC(=O)c1ccccc1NC(=O)C1=C(C)OCCS1 the inhibition was 1.8%.
c1coc(CNc2ncnc3ccccc23)c1 was tested, and the inhibition was 28.1% (active).
For O=C(Nc1ccc(CSc2ccccc2)cc1)c1ccc(CN2CCOCC2)cc1, the inhibition was 113% (active).
For CSc1nccc(NC(=O)c2ccc(C(C)(C)C)cc2)n1, the inhibition was 104% (active).
Molecule O=C(/C=C/c1c(F)cccc1Cl)Nc1nn[nH]n1 has an inhibition of 5.44%.
Work on CCCn1nc(C(=O)NNC(=O)CSCC(=O)Nc2cc(C)on2)c2ccccc2c1=O yielded an inhibition of 3.6%.
In the case of C#Cc1ccc(NC(=O)C2(C)CCN2C(=O)Cc2ccc(-c3ccccc3)cc2)cc1 (configuration not stated), the inhibition is reported as 90.1% (active).
For NC(=O)c1ccc(NC(=O)COC(=O)C(Cc2ccccc2)NC(=O)c2ccccc2)cc1 (configuration not stated), the inhibition was 22.3% (active).
O=C(CC(O)(C(F)(F)F)C(F)(F)F)Nc1ccc(Cl)c(Cl)c1 was tested, and the inhibition was 81.5% (active).
In the case of CCOc1cc(C(=O)N2CCc3cc(OC)c(OC)cc3C2)ccc1OC(F)F, the inhibition is reported as 6.34%.
O=C(CC1C(=O)NCCN1CC(c1ccccc1)c1ccccc1)NCCc1cn[nH]c1 (configuration not stated) was tested, and the inhibition was -1.25%.
With CC(C)[C@@H](C(=O)OCC(=O)c1ccc2c(c1)NC(=O)CO2)N1C(=O)c2ccccc2C1=O the inhibition was 8.91%.
For COc1ccc(C(=O)COC(=O)COc2ccc(C)c(C)c2)cc1, the inhibition was -0.4%.
In the case of Nc1nonc1-n1nnc(C(=O)N/N=C/c2cc(Br)ccc2O)c1CSC1=NCCS1, the inhibition is reported as 63.2% (active).
With Cn1c(N)c(C(=O)COC(=O)c2cnc(Cl)c(Cl)c2)c(=O)n(C)c1=O the inhibition was 15.8% (active).
For CSc1nc(N)c(C#N)c(-c2ccccc2Cl)c1C#N, the inhibition was 84.8% (active).
For c1ccc(Cc2ccc(OCCn3ccnc3)cc2)cc1, the inhibition was 35.9% (active).
For Cc1ccc(S(=O)(=O)N2CCN(C(=O)COC(=O)c3c(C)cc(C)cc3C)CC2)c(C)c1, the inhibition was 3.27%.
With Cn1cnc([N+](=O)[O-])c1Nc1ccccc1O the inhibition was 10.2%.
Nc1nc(NCC(=O)O)nc(N2CCCCCC2)c1[N+](=O)[O-] was tested, and the inhibition was 8.6%.
In the case of COc1ccc(-c2[nH]nc3c2C(c2ccncc2)C(C#N)=C(N)O3)cc1 (configuration not stated), the inhibition is reported as 7.93%.
For CCN1/C(=C\c2ccc3ccccc3[n+]2CC)Sc2cc(C)ccc21, the inhibition was 55.5% (active).
In the case of CC(=O)OC(C)C[N+](C)(C)C (configuration not stated), the inhibition is reported as 78% (active).
COC(=O)c1cccc([N+](=O)[O-])c1CS(=O)(=O)c1ccc(C)cc1 showed an inhibition of 4.93%.
CCCOc1ccc(Cc2c(Cl)nc(SC)nc2NC)cc1 was tested, and the inhibition was 94.2% (active).
CCOc1ccc(C(C)=O)cc1COC(=O)c1cnc(Cl)c(Cl)c1 was tested, and the inhibition was 15.3% (active).
In the case of COc1ccc(C2Nc3ccccc3C(=O)N2c2ccc(Cl)cc2)cc1Cn1cc([N+](=O)[O-])cn1 (configuration not stated), the inhibition is reported as 36.9% (active).
With CCOC(=O)c1cc2n(c1C)-c1ccccc1C2=O the inhibition was 3.19%.
Molecule COc1ccc(-c2csc(-c3cccs3)n2)cc1OC has an inhibition of -4.97%.
In the case of COc1cc(NC(=O)c2cc([N+](=O)[O-])ccc2Br)ccc1NC(=O)c1ccco1, the inhibition is reported as 27.5% (active).
With CC(C)(CNC(=O)c1ccc(Cl)c(S(=O)(=O)N2CCc3ccccc3C2)c1)N1CCOCC1 the inhibition was 111% (active).
In the case of CN(Cc1cccnc1)C(=O)c1cc(COc2ccc3ncccc3c2)on1, the inhibition is reported as 103% (active).
Work on COc1ccc(CCNc2nc3ccc(C)cc3n3cnnc23)cc1OC yielded an inhibition of 12.1%.
For COC(=O)c1ccc(/C=N/N2C(C)CCCC2C)cc1 (configuration not stated), the inhibition was 14.9% (active).
In the case of O=C(NC(Nc1nc2ccc([N+](=O)[O-])cc2s1)(C(F)(F)F)C(F)(F)F)c1ccccc1, the inhibition is reported as 43% (active).
In the case of COc1ccc(OC)c(NC(=O)CSc2nc(N)c(-c3ccccc3)c(=O)[nH]2)c1, the inhibition is reported as 38% (active).
With CCN(CC(=O)NCc1ccc(Cl)cc1)C(=O)CSc1ccccc1 the inhibition was 56.2% (active).
In the case of CC(CCc1ccccc1)NCC(O)c1cccc([N+](=O)[O-])c1 (configuration not stated), the inhibition is reported as 22.3% (active).
With Cc1nc2ccccc2cc1OCc1ccc(F)cc1 the inhibition was 83.8% (active).
Work on COc1ccc(N(C(=O)CNC(=O)c2ccco2)C(C(=O)NCC2CCCO2)c2ccccc2)cc1Cl (configuration not stated) yielded an inhibition of 0.26%.
CCc1ccc(-c2nc(SCC(=O)NC3CCCC3)n[nH]2)cc1 showed an inhibition of 3.25%.
C[C@@]12C(=O)N(c3cccc(Br)c3)C(=O)N1[C@H](c1ccc(Cl)cc1)[C@@H]1C(=O)N(C3CCCCC3)C(=O)[C@@H]12 gave an inhibition of -8.96%.
Cc1c(Cl)cccc1NC(=O)CSc1ccc(-c2cccnc2)nn1 gave an inhibition of -1.99%.
For COCCN1Cc2cccc(C(=O)Nc3ccccc3OC)c2C1=O, the inhibition was 32.4% (active).
With COc1cc2c(cc1OC)C(c1cccc([N+](=O)[O-])c1)=NCC2 the inhibition was 17.9% (active).
Cc1ccc(F)cc1NC(=O)Cc1nn(C)c(=O)c2ccccc12 was tested, and the inhibition was 5.03%.
Work on CSc1nc(N(C)NC(=O)c2cccc(C)c2)c2ccccc2n1 yielded an inhibition of 6%.
In the case of COc1cc(Cl)c(C)cc1NC(=O)[C@@H]1CCCN1C(=O)c1cccs1, the inhibition is reported as 17.8% (active).
Cc1c(C=O)c2ccccc2n1CC(=O)O showed an inhibition of -2.92%.
In the case of O=C(Nc1ccccc1Cl)/C(Cl)=C(\Cl)S(=O)c1ccccc1 (configuration not stated), the inhibition is reported as 21.5% (active).
COc1ccc(NS(=O)(=O)c2ccc(NC(=O)c3ccc(N(C)S(C)(=O)=O)cc3)cc2)cc1 was tested, and the inhibition was 106% (active).
CCn1c(-c2cc(OC)ccc2OC)csc1=Nc1c(C)n(C)n(-c2ccccc2)c1=O gave an inhibition of 2.25%.
COc1cc(C(=O)Nn2c(O)c(C3=c4ccccc4=NC3=O)sc2=S)ccc1O gave an inhibition of 5.9%.
For CNC(=O)NC(=O)CSc1nnc(-c2ccc(F)cc2)n1CC1CCCO1 (configuration not stated), the inhibition was 22% (active).
